About 83,000 compounds went through this panel and 20% of them were active in at least one assay; those are over-represented in the sample as a whole.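 Single-concentration screen, 48 h exposure, 96-well plates. Endpoint: percent growth. Below 10 = active.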 Unmarked numbers belong to inactive results. Active and inactive are the calls of the source.
Key:
Experiment in all cases: NCI-60 one-dose screen, 48 h (100 = growth as untreated, 0 = no growth, -100 = all killed)
Settings in all cases: 10 µM unless noted
DU-145 prostate = test system: DU-145 prostate
K-562 leukemia = test system: K-562 leukemia
MALME-3M melanoma = test system: MALME-3M melanoma
MDA-MB-231 breast = test system: MDA-MB-231 breast
RXF 393 renal = test system: RXF 393 renal
SF-268 CNS = test system: SF-268 CNS
SF-295 CNS = test system: SF-295 CNS
SF-539 CNS = test system: SF-539 CNS
UACC-257 melanoma = test system: UACC-257 melanoma
M14 melanoma = test system: M14 melanoma
HCT-15 colon = test system: HCT-15 colon
HT29 colon = test system: HT29 colon
SNB-75 CNS = test system: SNB-75 CNS
SNB-19 CNS = test system: SNB-19 CNS
U251 CNS = test system: U251 CNS
PC-3 prostate = test system: PC-3 prostate
SK-MEL-5 melanoma = test system: SK-MEL-5 melanoma
UACC-62 melanoma = test system: UACC-62 melanoma
LOX IMVI melanoma = test system: LOX IMVI melanoma
SK-MEL-28 melanoma = test system: SK-MEL-28 melanoma

| Compound | growth (DU-145 prostate) | growth (K-562 leukemia) | growth (MALME-3M melanoma) | growth (MDA-MB-231 breast) | growth (RXF 393 renal) | growth (SF-268 CNS) | growth (SF-295 CNS) | growth (SF-539 CNS) | growth (UACC-257 melanoma) | growth (M14 melanoma) | growth (HCT-15 colon) | growth (HT29 colon) | growth (SNB-75 CNS) | growth (SNB-19 CNS) | growth (U251 CNS) | growth (PC-3 prostate) | growth (SK-MEL-5 melanoma) | growth (UACC-62 melanoma) | growth (LOX IMVI melanoma) | growth (SK-MEL-28 melanoma) |
| --- | --- | --- | --- | --- | --- | --- | --- | --- | --- | --- | --- | --- | --- | --- | --- | --- | --- | --- | --- | --- |
| Cn1cc(CC2CC(=O)N(c3ccccc3)C2=O)sc1=NC(=O)c1ccccc1 (stereo not given) | 103% | 104% | 89.9% | 111% | 92.2% | 96.2% | 102% | 99.8% | 98% | 90.9% | 101% | 103% | 82% | 100% | 102% | 95.5% | 101% | 93.3% | 102% | 98.1% |
| CCOC(=O)c1cc(C(=O)c2ccc(Br)cc2)n2ccc(/C=C/c3cc[n+](CC(=O)c4ccc(OC)cc4)cc3)cc12 | 87% | 3.23% (active) | 97.9% | 71.6% | 94.4% | 110% | 103% | 102% | 100% | 95.9% | 70.7% | 34.3% | 93.7% | 89.1% | 101% | 83.8% | 95.3% | 92.7% | 81% | 106% |
| COc1ccccc1NS(=O)(=O)c1cccc(C(=O)Nc2ccc(Br)cc2)c1 | 52.1% | 25.6% | 32% | 50.6% | 57.7% | 30.9% | 27% | 64.3% | 32.9% | 38.9% | 37.8% | 46.6% | 65.9% | 53.4% | 62% | 25.4% | -31.7% (active) | 32.1% | 42.4% | 62.9% |
| C=C1C(=O)O[C@H]2[C@H]1CC/C(CNC(=O)C(C)c1ccc(CC(C)C)cc1)=C\CC[C@@]1(C)O[C@@H]21 (stereo not given in full) | 16.4% | -13.8% (active) | -60.7% (active) | -1.8% (active) | -64.4% (active) | 43.9% | 75.9% | -74.8% (active) | -11.4% (active) | -74.3% (active) | -55.7% (active) | -52.4% (active) | 64.5% | 48.9% | 45.2% | 16.6% | 61.3% | -27.2% (active) | -80.3% (active) | -76.9% (active) |
| Nc1ccccc1NC(=O)c1ccc(-n2nc(-c3ccccc3)c3ccccc32)cc1 | 87.2% | 43.7% | 68.9% | 42.9% | 88.7% | 68.2% | 90.7% | 48.8% | 86.2% | 88.9% | 76.7% | 88.4% | 38.4% | 78.8% | -85.6% (active) | 58.6% | 82.9% | 77.5% | 79.7% | 99.7% |
| Nc1c(C(=O)Nc2ccnc3ccccc23)sc2nc3c(cc12)CN(Cc1ccccc1)CC3 | 85.6% | 38.5% | 96% | 67.7% | 96.1% | 87.8% | 75.2% | 99.1% | 78.8% | 41.9% | 69.9% | 103% | 110% | 83.7% | 98% | 45.5% | 9.7% (active) | 49.4% | 69.6% | 102% |
| O=C(/C=C/c1ccc(Cl)cc1)c1ccc(NC(=O)N2CCN(c3cc4c(cc3F)c(=O)c(C(=O)O)cn4C3CC3)CC2)cc1 | 98.5% | 65% | 103% | 93% | 97.9% | 89.3% | 108% | 81.7% | 105% | 104% | 96.4% | 89.3% | 92.1% | 87.6% | 92.4% | 97.7% | 93.6% | 76.1% | 6.5% (active) | 99.2% |

Reference: PubChem BioAssay (NCI)
